CCHFV vOTU inh: CCHFV vOTU protease inhibitors, primary screen, biochemical, Pep-AMC substrate, fluorescence; inhibition, % at 11.5 µM; hit rate 0.55% among 370,000; Crimean-Congo hemorrhagic fever virus L polyprotein viral ovarian tumor (vOTU) protease …; AID 651958, 2012; also: 0% = vehicle wells with enzyme and 100% = no enzyme wells
MazF activator: activators of E. coli MazEF toxin-antitoxin RNase, primary screen, biochemical, fluorescence, uHTS. FAM/BHQ RNA-DNA oligo cleavage fluorescence, 5 h. activation, % at 20 µM. hit rate 0.32% among 350,000; in the data active = activation above about 50%
Target sequence (P0AE70 whole entry, looked up): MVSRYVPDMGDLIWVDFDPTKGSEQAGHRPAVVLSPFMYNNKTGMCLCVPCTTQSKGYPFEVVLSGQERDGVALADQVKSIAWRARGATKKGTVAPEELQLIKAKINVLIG
GDH-TPI counter-1: GDH-TPI coupling enzyme inhibitors, primary screen, artefact control for M. tuberculosis FBA inhibitor project, biochemical, absorbance, full deck; GDH-TPI coupled enzyme counterscreen, NADH absorbance; inhibition, % at 4.8 µM; hit rate 1.2% among 360,000;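 also: 0% = DMSO wells and 100% = wells lacking the enzyme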
Mtb bLac sens: beta-lactam sensitization of Mtb H37Rv, H37Rv; M. tuberculosis H37Rv growth with meropenem, percent inhibition; inhibition, % at 25 µM; hit rate 0.27% among 330,000; call rule not given here;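 also: growth measured after seven days incubation then overnight dye step; 0% = bacteria only wells and 100% = bacteria with antibiotic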
FBA Mtb inh: Mtb FBA enzyme inhibitors, primary screen, biochemical, fluorescence, strain H37Rv. Fructose-bisphosphate aldolase (Mycobacterium tuberculosis (strain ATCC 25618 / H37Rv)), …. purified M. tuberculosis FBA, fluorescence read-out. AID 588726, 2011. inhibition, % at 1 µM. hit rate 2.3% among 360,000; in the data active = inhibition above about 27%;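 also: 0% = vehicle and 100% = reference inhibitor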
Target sequence (P9WQA3 whole entry, looked up): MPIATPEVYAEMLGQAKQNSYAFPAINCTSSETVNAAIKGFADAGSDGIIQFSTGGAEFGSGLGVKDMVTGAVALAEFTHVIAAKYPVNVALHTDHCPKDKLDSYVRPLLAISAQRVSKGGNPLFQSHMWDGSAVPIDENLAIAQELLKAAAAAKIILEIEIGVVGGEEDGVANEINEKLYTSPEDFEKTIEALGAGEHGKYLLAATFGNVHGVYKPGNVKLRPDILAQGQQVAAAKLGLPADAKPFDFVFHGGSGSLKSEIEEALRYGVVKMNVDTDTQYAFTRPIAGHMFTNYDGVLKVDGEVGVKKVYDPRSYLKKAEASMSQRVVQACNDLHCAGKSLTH
Mtb FBA inh conf: M. tuberculosis aldolase blockers, biochemical, fluorescence, strain H37Rv, confirmation | shares compounds with FBA Mtb inh | purified M. tuberculosis FBA, fluorescence read-out | AID 651616, 2012 | hit rate 78% among 5,600 | inhibition, % at 1 µM; in the data active = inhibition above about 27%;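 also: 0% = vehicle wells and 100% = reference inhibitor wells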
GDH-TPI counter-2: GDH-TPI coupling enzyme inhibitors, artefact control for M. tuberculosis FBA inhibitor project, biochemical, fluorescence, high throughput | shares compounds with FBA Mtb inh | GDH-TPI coupled enzyme counterscreen | inhibition, % at 1 µM | hit rate 81% among 5,600; in the data active = inhibition above about 10%
GDH-TPI DR: GDH-TPI coupling enzyme inhibitors, dose response, artefact control for M. tuberculosis FBA inhibitor project, biochemical, fluorescence, IC50 | shares compounds with FBA Mtb inh | GDH-TPI coupled enzyme assay, artifact counterscreen | IC50, µM | hit rate 79% among 170 | AID 652145, 2013; call rule not given here
* marks the source's active call; other numbers are inactive results; u = inconclusive; x = no result given; + = active, no number. An excerpt weighted towards active compounds, which were near 4% of everything screened. Rule as the data show it, unless noted: active = inhibition above about 30%; inactive = the rest.

SMILES | CCHFV vOTU inh | MazF activator | GDH-TPI counter-1 | Mtb bLac sens | FBA Mtb inh | Mtb FBA inh conf | GDH-TPI counter-2 | others
O=C1CC(C(=O)Nc2ccc(Br)cc2)C2(CCCC2)O1 (stereo not given) | -7 | x | x | -3 | x | x | x
CC1(C)Cc2c(C#N)c(NCC3CCCO3)nc(-c3ccco3)c2CO1 (stereo not given) | -47 | -11 | 15 | 1 | 30* | + | +
CC(=O)c1ccc(-c2ccc(C(=O)NCC(c3ccc(F)cc3)N3CCOCC3)o2)cc1 (stereo not given) | -55 | 3 | 21 | 0 | 55* | 57* | 32*
Cc1ccc(S(=O)(=O)N/N=C\c2cc3c(cc2Br)OCO3)cc1 | 4 | 0 | 8 | 2 | 42* | 9 | -4
CCOC(=O)c1cccc(NC(=O)CN(C)S(=O)(=O)c2ccc(Br)s2)c1 | 3 | x | x | x | x | x | x
CC(C)CCOCC(=O)Oc1ccccc1C(=O)O | -3 | 3 | -3 | -4 | 34* | -5 | -4
COc1ccc(OC)c(/C=N/NC(=O)Cc2nc3ccccc3[nH]2)c1 | -94 | 8 | 14 | -2 | 74* | 51* | 30*
Cc1ccc(-n2c(N)c(C(=O)Nc3c(C)n(C)n(-c4ccccc4)c3=O)c3nc4ccccc4nc32)cc1 | 13 | -8 | 9 | 63 | 4 | x | x
COC(=O)[C@]12C[C@H](CC(=O)NCCc3ccccc3OC)C(=O)N(Cc3ccc(Cl)cc3Cl)C1=C[C@H](COCc1ccccc1)O[C@@H]2C | 3 | x | x | x | x | x | x
O=C1N/C(=N/N=C/c2ccco2)SC1Cc1ccccc1 (stereo not given) | 14 | 2 | 27 | 60 | -1 | x | x
Nc1ccc[n+](Cc2ccccn2)c1 | -4 | -5 | 6 | -4 | 61* | 1 | -2
C=CCn1c(=O)c(C(=O)Nc2ccccc2O)c(O)c2ccccc21 | -4 | -2 | 18 | 1 | 29* | 26 | 24*
Cc1cc(-c2n[nH]c(=S)n2N=Cc2c3ccccc3cc3ccccc23)n[nH]1 | 5 | x | x | x | x | x | x
COC(=O)[C@]12C[C@H](CC(=O)NCc3cccc4ccccc34)C(=O)N(Cc3ccco3)C1=C[C@H](C(C)(C)C)O[C@@H]2C | 24 | x | x | x | x | x | x
CN(C)c1ccc(-c2ccnc3c2CC(C)(C(=O)Nc2ccc(Cl)c(C(F)(F)F)c2)O3)cc1 (stereo not given) | 28 | x | 25 | x | 84* | 54* | 40*
COCCN(C(=O)COC(=O)c1ccccc1NCc1ccco1)c1c(N)n(Cc2ccccc2)c(=O)[nH]c1=O | -75 | -4 | 11 | -6 | 81* | 151* | 118*
CCCCCCc1c(C)c2ccc(OCC(=O)N[C@@H](Cc3ccccc3)C(=O)O)cc2oc1=O | 4 | 2 | 12 | 6 | 73* | + | +
COc1ccc([C@H]2OC(=O)C[C@H]2C(=O)N2CCN(c3ccccc3Cl)CC2)cc1OC | -1 | x | x | x | x | x | x
N#Cc1c(N)n(CCOC(=O)c2cccc([N+](=O)[O-])c2)c2nc3ccccc3nc12 | 5 | 2 | 19 | -6 | 15 | x | x
Cc1cc(OC(C)C(=O)NCc2ccncc2)c2c3c(c(=O)oc2c1)CCCC3 (stereo not given) | -19 | -2 | 10 | 18 | 71* | 178* | 154*
CCOC(=O)c1nc2c(ccc3ccccc32)cc1C | -27 | 1 | 3 | 20 | 31* | + | 168*
CN(CCCOC(=O)c1cc2ccccc2o1)C1CN(Cc2cn(Cc3ccccc3Cl)nn2)S(=O)(=O)C1 (stereo not given) | 7 | x | x | x | x | x | x
C=CCNc1ncnc2c1[nH]c1ccc(C)cc12 | -33 | 5 | 13 | 15 | 42* | 66* | 52*
